From PubChem BioAssay
Sampled rows, rich in hits. Any-hit rate of the full collection: about 11%.
ALDH1A1 block: blocks purified human ALDH1A1 activity; P00352; Purified ALDH1A1, NADH fluorescence, propionaldehyde substrate; Potency, µM (series often up to 75.3 µM), actives largely listed as inhibitors; 7.3% of 220,000 active
PNC inhibitor: inhibitors of perinucleolar compartment assembly | PC3M PTB-GFP, PNC prevalence imaging, 16 h; hits give low values | activity change (PNC), negative = inhibition, % at 10 µM | 3.1% of 140,000 active;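 active = readout at or below -70, meaning at least 70% loss of cells showing the perinucleolar compartment, a nuclear body marking cancer cells; inconclusive = readout between -30 and a set limit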
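Read-out is percentage of cells bearing a perinucleolar compartment, from automated 20x imaging of fixed, Hoechst-stained PC3M PTB-GFP cells. Cells were seeded 4 h, then exposed 16 h to compound (23 nl of library stock) in duplicate plates.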
HPGD block: blocks human HPGD enzyme activity; P15428; purified HPGD, NADH fluorescence kinetic, PGE2 substrate; Potency, µM, actives largely listed as inhibitors; 4.3% of 150,000 active; AID 894
Target sequence (P15428 whole entry, looked up): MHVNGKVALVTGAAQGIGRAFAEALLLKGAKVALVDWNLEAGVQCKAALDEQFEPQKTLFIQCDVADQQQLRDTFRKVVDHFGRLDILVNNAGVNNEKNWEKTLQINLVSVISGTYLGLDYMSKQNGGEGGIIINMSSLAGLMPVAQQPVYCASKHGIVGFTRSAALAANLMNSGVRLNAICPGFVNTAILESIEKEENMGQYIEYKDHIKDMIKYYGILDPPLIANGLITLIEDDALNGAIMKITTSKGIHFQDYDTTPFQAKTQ
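20 nM HPGD preincubated 15 min at room temperature with compound in 50 mM Tris-HCl pH 8, 0.01% Tween 20. Started with 1 mM NAD+ and 30 uM prostaglandin E2; NADH fluorescence (360/450 nm) read 5 times over 30-s intervals, last minus first.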
IMPase Li inh: membrane-permeable IMPase blocker, potentiated with lithium | CHO-M1 cells, IP1 TR-FRET (IP-One), carbachol + lithium | Potency, µM (doses to about 59.4 µM), actives largely listed as inhibitors | 0.35% of 210,000 active; active = well fitted inhibition curve with a large enough effect; inconclusive = small, poorly fitted or top-dose-only effect; inactive = no such curve, though single readings can be large or run the other way;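 note: IP1 builds up when IMPase is blocked and the TR-FRET signal falls; nearly all actives have a fitted effect of over 50% in size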
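Steps: plate 2000 CHO-M1 cells per well and culture 16–30 h; add compound and lithium; incubate 30 min, 37C; add d2-IP1 tracer and Eu cryptate anti-IP1 antibody in lysis buffer; read after 10 min at room temperature.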
IMPase cell inh: membrane-permeable compound that blocks inositol monophosphatase; inhibition (IP1 accumulation), % at 46.1 µM; CHO-M1 cells, IP1 accumulation, HTRF TR-FRET ratio; 120,000 tested, under 10 active; active = well fitted curve in the direction sought with a large enough effect in the signal ratio, not every such curve was filed as active; inconclusive = small, poorly fitted or top-dose-only effect, or a change in a side signal; inactive = no such curve, though single readings can be large or run the other way; the % refers to the signal ratio;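 note: cells stimulated with carbachol in lithium chloride buffer; higher means more IMPase inhibition seen as more IP1 and lower FRET ratio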
Target sequence (P97697 whole entry, looked up): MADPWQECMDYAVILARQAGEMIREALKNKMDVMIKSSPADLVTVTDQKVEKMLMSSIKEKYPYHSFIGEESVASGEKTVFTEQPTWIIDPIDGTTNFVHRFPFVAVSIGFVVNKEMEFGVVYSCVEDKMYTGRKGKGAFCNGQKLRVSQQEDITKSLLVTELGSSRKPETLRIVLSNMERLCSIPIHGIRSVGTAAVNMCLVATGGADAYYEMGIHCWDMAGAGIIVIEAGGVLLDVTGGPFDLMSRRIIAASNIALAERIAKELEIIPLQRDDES
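CHO-M1, 2000 cells/well, cultured 16–30 h; cpd up to 46 uM; carbachol (50 uM solution, stimulation buffer w/ 50 mM LiCl, pH 7.4), 30 min 37C; IP-One TR-FRET, 10 min RT; Ex 320/Em 665, 620; Hill-fit AC50.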
Numbers stand for hits; ! = not confirmed by another sample; [ ] = another dose, or the depositor's remark. Unless noted, calls come from the whole dose curve; as a rule, active = well fitted inhibition curve with a large enough effect (not every such curve was filed as active); inconclusive = small, poorly fitted or top-dose-only effect, or another doubt; inactive = no such curve, though single readings can be large or run the other way.

What do the screens show for `CCN(CC)C(=O)c1ccc(N2C(=O)C3CC=C(Cl)CC3C2=O)cc1` (configuration not stated)?
ALDH1A1 block: inactive; PNC inhibitor: -86; HPGD block: 13µM; IMPase Li inh: inactive; IMPase cell inh: inactive

What do the screens show for `CC1=C2C(=COC(C)C2C)C(=O)C(C(=O)O)=C1O` (configuration not stated)?
ALDH1A1 block: inconclusive; HPGD block: inactive; IMPase Li inh: inactive

How did CCCBr do in these assays?
ALDH1A1 block: inactive; HPGD block: inactive; IMPase Li inh: inactive

What do the screens show for `CC[C@H](CO)NC(=O)[C@@H]1C=C2c3cccc4c3c(cn4C)C[C@@H]2N(C)C1`?
IMPase cell inh: inactive

How did C[C@@H](O)CN(CCN(C[C@@H](C)O)C[C@@H](C)O)C[C@@H](C)O.O=[N+]([O-])O.[Cu] do in these assays?
ALDH1A1 block: inconclusive; HPGD block: inactive; IMPase Li inh: inactive

Results for COc1ccc(NC(=O)c2cc([N+](=O)[O-])ccc2N2CCNCC2)cc1 ?
ALDH1A1 block: 8.9µM; IMPase Li inh: inactive

Results for Cc1ccc(C(=O)NC(=S)NNS(=O)(=O)c2ccc(C)cc2)cc1 ?
ALDH1A1 block: inactive; PNC inhibitor: inconclusive; HPGD block: 15.8µM; IMPase Li inh: inactive

How did N[C@@H](Cc1ccccc1)P(=O)(O)O do in these assays?
ALDH1A1 block: inactive[13.5 µM]; HPGD block: inactive; IMPase Li inh: inactive

What do the screens show for `CC(=O)N1CC[N+](C)(C)CC1`?
ALDH1A1 block: inactive; HPGD block: inactive; IMPase Li inh: inactive; IMPase cell inh: inactive

What do the screens show for `C/C(Cl)=C/CC1(CN2CCCC2=O)C(=O)NC(=O)NC1=O`?
ALDH1A1 block: inactive; PNC inhibitor: -122; IMPase cell inh: inactive

What do the screens show for `Cc1ccc(Sc2ccc(C=C3C(=O)N(C)C(=O)N(C)C3=O)o2)cc1`?
ALDH1A1 block: 4.5µM; IMPase Li inh: inactive

What do the screens show for `C=CCn1c(O)c(/C(CC)=N/NC(=S)Nc2ccccc2)c(=O)[nH]c1=O`?
ALDH1A1 block: 18µM

Results for COc1cc(/C=C2\C(=O)NC(=O)N(c3ccccc3)C2=O)cc(OC)c1OC ?
ALDH1A1 block: 13µM; PNC inhibitor: inactive; HPGD block: inconclusive; IMPase Li inh: inactive; IMPase cell inh: inactive

How did COc1ccc(O)c(CN2CCCC(C(=O)c3sccc3C)C2)c1 (configuration not stated) do in these assays?
ALDH1A1 block: 13µM; IMPase Li inh: inactive

How did O=S1(=O)N(CCN2CC=C(c3c[nH]c4cc(F)ccc34)CC2)c2cccc3c2N1CCC3 do in these assays?
ALDH1A1 block: 25µM; HPGD block: inactive; IMPase Li inh: inactive; IMPase cell inh: inactive

How did CC(=O)Nc1ccc(C2CN(C)CC2C(=O)c2ccc(Cl)cc2)cc1 (configuration not stated) do in these assays?
ALDH1A1 block: inconclusive; IMPase Li inh: inactive

What do the screens show for `CN[C@H]1C[C@H]2O[C@@](C)([C@H]1OC)n1c3ccccc3c3c4c(c5c6ccccc6n2c5c31)C(=O)NC4`?
ALDH1A1 block: inactive; PNC inhibitor: -115; HPGD block: inconclusive; IMPase Li inh: inactive

What do the screens show for `Nc1nc2c(ncn2[C@@H]2O[C@H](CO)[C@@H](O)[C@@H]2O)c(=[SH+])[nH]1.O=[N+]([O-])c1ccc(O)[c]([Hg])c1`?
ALDH1A1 block: 0.0501µM; HPGD block: 0.0251µM; IMPase Li inh: inactive

How did CCOc1cc2[nH]c(=S)n(CCCC(=O)N3CCC4(CC3)OCCO4)c(=O)c2cc1OCC do in these assays?
ALDH1A1 block: inconclusive; PNC inhibitor: inactive; HPGD block: inactive; IMPase Li inh: inactive; IMPase cell inh: inactive

How did O=[N+]([O-])c1cc2c(cc1CNCCc1ccc3c(c1)OCO3)OCO2 do in these assays?
ALDH1A1 block: 28µM; PNC inhibitor: inactive; HPGD block: inactive; IMPase Li inh: inactive

How did C=CCN1C(=O)/C(=C/c2cc(C)n(-c3ccccn3)c2C)C(=O)NC1=S do in these assays?
ALDH1A1 block: inconclusive; PNC inhibitor: inactive; HPGD block: 13µM; IMPase Li inh: inactive

How did C=C(C)[C@H]1Cc2c(ccc3c2O[C@H]2COc4cc(OC)c(OC)cc4[C@@H]2C3=O)O1 do in these assays?
IMPase cell inh: inactive

Results for COc1ccc(N2C(=O)CC(N3CC=C(c4ccccc4)CC3)C2=O)cc1 (configuration not stated) ?
ALDH1A1 block: 10µM; PNC inhibitor: inconclusive; HPGD block: inconclusive; IMPase Li inh: inactive; IMPase cell inh: inactive

Results for O=C1NC(=O)N(c2ccc(F)cc2)C(=O)/C1=C/c1ccsc1 ?
ALDH1A1 block: inconclusive; IMPase Li inh: inactive

Results for CC/C(=N\Nc1ccccc1)c1c(O)[nH]c(=O)[nH]c1=O ?
ALDH1A1 block: inactive

What do the screens show for `CCN(CC)c1ccc(/C=C2\C(=O)NC(=O)N(Cc3ccco3)C2=O)cc1`?
ALDH1A1 block: 0.5µM; PNC inhibitor: inactive; HPGD block: 16µM; IMPase Li inh: inactive

What do the screens show for `CCC(=NCCC(c1ccccc1)c1ccccc1)c1c(O)[nH]c(=O)[nH]c1=O`?
ALDH1A1 block: inconclusive; PNC inhibitor: -96; HPGD block: inactive; IMPase Li inh: inactive

How did O=[N+]([O-])c1ccccc1CNCCc1ccc(F)cc1 do in these assays?
ALDH1A1 block: inconclusive; PNC inhibitor: inactive; HPGD block: inactive; IMPase Li inh: inactive; IMPase cell inh: inactive

What do the screens show for `CCCCC/C=C\C/C=C\C/C=C\C/C=C\CCCC(=O)N[C@H](C)CO`?
ALDH1A1 block: 7.1µM!; HPGD block: inactive; IMPase Li inh: inactive

What do the screens show for `CCOC(=O)N1CCN(C(=O)c2ccc3c(=O)n(CCC4=CCCCC4)c(=S)[nH]c3c2)CC1`?
ALDH1A1 block: 7.9µM; PNC inhibitor: inconclusive; HPGD block: inactive; IMPase Li inh: inactive; IMPase cell inh: inactive

Results for CC(C)(C)OOC(C)(C)C ?
ALDH1A1 block: inactive; HPGD block: inactive; IMPase Li inh: inactive

What do the screens show for `CCCCN(Cc1ccccc1)C1CCN(CCc2ccccc2)CC1`?
ALDH1A1 block: inactive; PNC inhibitor: inactive; HPGD block: inactive; IMPase Li inh: inactive

What do the screens show for `CCC(=O)N1CC(=O)Nc2ccc(Br)cc2C1c1ccccc1` (configuration not stated)?
ALDH1A1 block: inactive; IMPase Li inh: inactive

Results for C=CCN1C[C@@H](C)N([C@H](c2ccc(C(=O)N(CC)CC)cc2)c2cccc(OC)c2)C[C@H]1C ?
IMPase cell inh: inactive

What do the screens show for `O=Cc1cn(Cc2ccc([N+](=O)[O-])cc2)c2ccccc12`?
ALDH1A1 block: 2.24µM; PNC inhibitor: inactive; HPGD block: inactive; IMPase Li inh: inactive

How did O=C1NC(=O)C(=Cc2cc3c(cc2[N+](=O)[O-])OCO3)C(=O)N1 do in these assays?
ALDH1A1 block: 16µM; IMPase Li inh: inactive

What do the screens show for `N[C@H](CCl)C(=O)O`?
IMPase cell inh: inactive

What do the screens show for `Oc1ccc2c3c1O[C@H]1c4oc5ccccc5c4C[C@@]4(O)C(C2)N(CC2CC2)CCC314` (some centres not stated)?
ALDH1A1 block: inactive; HPGD block: inactive; IMPase Li inh: inactive
